In PubChem BioAssay AID1863 (Southern Research Specialized Biocontainment Screening …, 2009):
The campaign covered roughly 300,000 compounds. About 480 (0.16%) were called active. These entries were drawn from the full list. Measured potencies and affinities stand elsewhere. Values without a mark were called inactive.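 Rule for the calls: active = inhibition over 29.93%, a cutoff 3 SD above the screen mean, later confirmed by dose response; inconclusive = inhibition over 29.93% but no dose response follow-up; inactive = inhibition at most 29.93% or unconfirmed.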

Assay: inhibitors of PhoP regulon expression, primary screen, Salmonella Typhimurium, GFP reporter (AID 1863);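 note: 0% = low Mg2+ inducing control and 100% = high Mg2+ repressing control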
Conditions: S. Typhimurium PhoP-regulated promoter GFP reporter, 4 h; at 50 µM; hits give high values

| SMILES | inhibition [%] |
| --- | --- |
| Cc1cc(C)cc(NC(=O)CC2NCCNC2=O)c1 (stereo not drawn) | -1.2 |
| O=C(CC1CCS(=O)(=O)C1)Nc1ccc[nH]c1=O (stereo not drawn) | -5.21 |
| Cc1sc2cc3c(c(C(=O)c4ccccc4)[n+]2c1C)-c1cccc2cccc-3c12 | -2.96 |
| Cc1sc2ccccc2[n+]1CC(=O)c1ccccc1 | 2.11 |
| CCn1cc(C(=O)NCCC(C)C)c(=O)c2cc(F)c(N3CCN(C)CC3)cc21 | 8.97 |
| CCn1cc(C(=O)NCC(C)C)c(=O)c2cc(F)c(N3CCN(C(=O)c4ccco4)CC3)cc21 | 5.43 |
| CCn1cc(C(=O)NN)c(=O)c2cc(F)c(N3CCN(C)CC3)cc21 | 3.03 |
| CCCNC(=O)c1cn(CC)c2cc(N3CCN(C(=O)c4ccco4)CC3)c(F)cc2c1=O | -3.25 |
| CCn1cc(C(=O)N[C@H](C)c2ccccc2)c(=O)c2cc(F)c(N3CCN(C)CC3)cc21 | 4.39 |
| COc1ccc(CC2(CO)CCN(C(C)COc3ccccc3)CC2)cc1 (stereo not drawn) | -5.24 |
| O=C(NC(=S)Nc1ccc(S(=O)(=O)Nc2ncccn2)cc1)c1ccc(Br)cc1 | -1.85 |
| Cc1cccc(NC(=O)c2cc(NC(=O)C3CC=CCC3C(=O)O)ccc2N2CCOCC2)c1 (stereo not drawn) | 13.8 |
| CCN(CC(=O)Nc1c(F)cccc1F)C(=O)C1(c2ccccc2)CC1 | -5.13 |
| CCC(=O)c1cn(CC(=O)NCc2cccnc2)c2ccccc12 | 3.99 |
| Cc1cc(C)cc(OC(=O)CCN2C(=O)C3C4C=CC(C5CC45)C3C2=O)c1 (stereo not drawn) | 1.31 |
| CCOc1ccc2nc(NC(=O)C3CCN(S(=O)(=O)c4cnc[nH]4)CC3)sc2c1 | 1.27 |
| CN(C)c1cccc(C(=O)OCC(=O)N2CCc3ccccc3C2)c1 | -2.35 |
| CC1CCN(c2nc3c(c(=O)n(C)c(=O)n3C)n2Cc2ccccc2)CC1 | 0.23 |
| O=[N+]([O-])c1ccc(NC(=S)NCC(c2cccnc2)N2CCOCC2)cc1 (stereo not drawn) | -4.57 |
| CCCCCNC(=O)c1cn(CC)c2cc(N3CCN(C)CC3)c(F)cc2c1=O | 4.54 |
| CCCCNC(=O)c1cn(CC)c2cc(N3CCN(C(=O)c4ccco4)CC3)c(F)cc2c1=O | -7.68 |
| C/C(=N\OC(=O)c1ccc(F)cc1)c1ccc(F)c(F)c1 | -1.74 |

| SMILES | inhibition [%] |
| --- | --- |
| O=C(OCc1ccc(COC(=O)c2ccccn2)cc1)c1ccccn1 | -1.35 |
| CCOC(=O)C1CCCN(Cc2sccc2C)C1 (stereo not drawn) | 7.84 |
| C[C@H](NC(=O)C1CCN(S(=O)(=O)c2ccccc2)CC1)C(=O)NCc1cccc(C(F)(F)F)c1 | -1.18 |
| COC(=O)n1c(=O)oc2cc(S(=O)(=O)N3CCOCC3)ccc21 | 7.81 |
| CN(C)C(=O)CN1C(=O)c2cccc3cccc1c23 | 8.86 |
| O=C(Nc1ccc2ncccc2c1)c1cc(Cl)ccc1Cl | 0.12 |
| O=C(NCc1ccccc1)C(c1cccnc1)N(C(=O)c1ccccn1)c1ccc(F)cc1 (stereo not drawn) | 2.95 |
| Cc1ccc(S(=O)(=O)N/N=C2\C(=O)C3(C)CCC2C3(C)C)cc1 (stereo not drawn) | 4.91 |
| COc1nccnc1NS(=O)(=O)c1ccc(NC(=S)NC(=O)c2cccnc2)cc1 | 36 |
| COc1ccc(NS(=O)(=O)c2ccc(NC(=S)NC(=O)c3cccnc3)cc2)nn1 | 10.7 |
| NC(=O)c1ccc(NC(=O)COc2coc(CN3CCc4ccccc4C3)cc2=O)cc1 | 6.56 |
| COc1ccccc1C(C[N+](=O)[O-])c1c(N)n(C)c(=O)n(C)c1=O (stereo not drawn) | 2.03 |
| COc1cc(C(C[N+](=O)[O-])c2c(N)n(C)c(=O)n(C)c2=O)ccc1O (stereo not drawn) | -4.81 |
| CC(C)OC(=O)CSc1nnc(CNc2cccc(Cl)c2)n1C | -3.82 |
| CCSc1ccccc1C(=O)Nc1nc2ccccc2c(=O)[nH]1 | 2.88 |
| COc1cc2cccc(OC)c(=O)c2c(OC)c1OC | -4.09 |
| COc1cc2cccc(OC)c(=O)c2c(O)c1OC | -3.95 |
| Cc1ccc(-c2nn(-c3ccccc3)cc2C(=O)NCC(c2cccs2)N2CCOCC2)cc1 (stereo not drawn) | -6.92 |
| CC(C)CCOP(=O)(c1ccc(N(C)C)cc1)C(O)c1c(Cl)cccc1Cl (stereo not drawn) | -4.25 |
| COc1ccc([N+](=O)[O-])cc1NC(=O)C(C)OC(=O)C1CC(=O)N(Cc2ccco2)C1 (stereo not drawn) | -5.1 |
| COC(=O)c1ccc(N2C(=O)CC(N3CCOCC3)C2=O)cc1 (stereo not drawn) | 1.31 |
